From PubChem BioAssay (NCI)
This is part of a sample that, as a whole, favours compounds with a hit. Of some 79,000 tested, about 15% had one in any assay. No stated cut-off is given here; in the data, active means growth inhibition above about 70%; inactive means the rest.

Columns and labels:
[1] = NCI Yeast Anticancer Drug Screen. Data for the rad50 strain (AID 155);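 further: 0% = growth of vehicle-only cultures of the same strain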; conditions: S. cerevisiae rad50 strain growth inhibition; at 50.0 µM; hits give high values
How it was run: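 Cells are treated with compound, grown, and their growth is then scored against vehicle-only cultures of the same repair-deficient yeast strain.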

[2] = NCI Yeast Anticancer Drug Screen. Data for the mec2-1 strain (AID 157); conditions: S. cerevisiae mec2-1 strain, at 50.0 µM, hits give high values
How it was run: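 Vehicle-treated cultures served as reference for growth inhibition of compound-exposed mec2-1 yeast.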

[3] = NCI Yeast Anticancer Drug Screen. Data for the sgs1 mgt1 strain (AID 161);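 further: 0% = growth of cultures given vehicle only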; conditions: S. cerevisiae sgs1 mgt1 strain, at 50.0 µM, hits give high values
How it was run: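 Mutant yeast exposed to compound; growth scored against vehicle-only wells.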

[4] = NCI Yeast Anticancer Drug Screen. Data for the cln2 rad14 strain (AID 165);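 further: 0% = growth equal to vehicle treated cultures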; conditions: S. cerevisiae cln2 rad14 strain, at 50.0 µM, hits give high values
How it was run: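 Each compound was tested on cln2 rad14 yeast. Inhibition of growth was calculated against vehicle-exposed controls.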

[5] = NCI Yeast Anticancer Drug Screen. Data for the bub3 strain (AID 167); conditions: S. cerevisiae bub3 mutant strain, at 50.0 µM, hits give high values
How it was run: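 Part of a panel of yeast mutants defective in DNA damage repair or cell cycle regulation. Each strain is grown with compound, and inhibition is calculated relative to solvent-treated cultures.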

[6] = NCI Yeast Anticancer Drug Screen. Data for the mlh1 rad18 strain (AID 175); conditions: S. cerevisiae mlh1 rad18 strain growth inhibition; at 50.0 µM; hits give high values
How it was run: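 Vehicle-treated cultures served as the reference for growth inhibition in a yeast strain carrying DNA damage repair alterations exposed to each compound.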

Measured: growth inhibition

N#CCCn1cnc2c(Cl)ncnc21
inactive: [1] -10.2% | [2] 5.15% | [3] -18.2% | [4] -12.7% | [5] -7% | [6] -2.6%

CC(C)c1ccc(/C=C2/CCCCC2=O)cc1
inactive: [1] -2.55% | [2] -15% | [3] -10.5% | [4] -68.8% | [5] -16.4% | [6] -24.9%

O=[N+]([O-])c1cc(Cl)cc2cc(Br)cnc12
inactive: [1] 4.2% | [2] 15.3% | [3] -19.9% | [4] 3.8% | [5] 10.5% | [6] 4.4%

Cc1cccc(CCSCCc2cccc(C)[n+]2[O-])[n+]1[O-]
inactive: [1] 19.8% | [2] -2.45% | [3] -1.1% | [4] 17.4% | [5] 0.8% | [6] 1.8%

O=c1[nH]c(O)c(/C=N/C(=S)NCc2ccccc2)c(=O)[nH]1
inactive: [1] -41% | [2] -37.9% | [3] -26.1% | [4] 5.9% | [5] -0.55% | [6] -12.3%

CCCCCC(=O)NC(=S)Nc1nn[nH]n1
inactive: [1] -38.8% | [2] -50.7% | [3] -39.1% | [4] -8.4% | [5] -25.3% | [6] -47.1%

O=C(NO)c1ccccc1O
inactive: [1] 27.2% | [2] 21% | [3] -14.8% | [4] 4.2% | [5] 8% | [6] 17.8%

Cc1cc(S(N)(=O)=O)c2ncccc2c1
inactive: [1] 1.8% | [2] -3.5% | [3] 2.35% | [4] -33.1% | [5] -8.4% | [6] -3.2%

C=CCOC(=O)CC(O)(CC(=O)OCC=C)C(=O)OCC=C
inactive: [1] -3.4% | [2] -17.9% | [3] -11.8% | [4] -35.5% | [5] -6.4% | [6] -12.2%

CC(=O)CC(=O)NCc1cccc(C)n1
inactive: [1] 38.1% | [2] 24.6% | [3] 28.6% | [4] -8.15% | [5] 20.9% | [6] 24.1%

O=[N+]([O-])c1cc([N+](=O)[O-])c(C(Cl)C(Cl)c2ccccc2)cc1C(Cl)C(Cl)c1ccccc1 (stereo unspecified)
inactive: [1] 2.4% | [2] 2.55% | [3] -18.9% | [4] 7.65% | [5] 0.6% | [6] -20.4%

Nc1[nH]c(=S)[nH]c(=O)c1NS(=O)(=O)c1cccc([N+](=O)[O-])c1
inactive: [1] -14.1% | [2] -10% | [3] -22.1% | [4] -18.2% | [5] -11.4% | [6] 12.8%

CC1CC(C[N+](=O)[O-])CC2(C1)OCCO2 (stereo unspecified)
inactive: [1] -1.5% | [2] -25.3% | [3] -28.6% | [4] 5.1% | [5] -28.8% | [6] -5.15%

CC(C)(O)C(c1ccccc1)S(=O)(=O)O (stereo unspecified)
inactive: [1] -2.5% | [2] -18.6% | [3] -0.3% | [4] -27.4% | [5] -0.45% | [6] 48.5%

O=C1c2cccc3cccc(c23)C(=O)N1CCCN(CCO)CCO
inactive: [1] -1.25% | [2] 4.25% | [3] -4.35% | [4] 7.95% | [5] -7.6% | [6] 14.2%

CCC(=O)/C=C/c1ccc(Cl)cc1
inactive: [1] 10.7% | [2] 8% | [3] 7.75% | [4] -25.6% | [5] -14.7% | [6] 11.3%

CCCC1=C(c2ccc(OC)cc2)Cc2cc(OC)ccc21
inactive: [1] -14.9% | [2] -16.9% | [3] -1.05% | [4] -2.4% | [5] 2.1% | [6] 9%

CCc1cnc(N)nc1N
inactive: [1] -0.6% | [2] 4.75% | [3] 5.85% | [4] 1.95% | [5] 0.95% | [6] 0.65%

COC(=O)c1nc2c(n(C)/c1=N/C(=O)Nc1ccccc1)CCCC2
inactive: [1] 61.5% | [2] -2.9% | [3] 4.25% | [4] -7.65% | [5] 4.65% | [6] -50.6%

C[N+](C)(C)C(C1=CCCC1=O)c1ccccc1 (stereo unspecified)
inactive: [1] 50% | [2] 43.3% | [3] 3.7% | [4] 26.9% | [5] 30.3% | [6] 43.6%

CCCCCCCCCCCCCCNCCCCCCCCCCCCCC
inactive: [1] 21% | [2] -9% | [3] 23.8% | [4] 32.2% | [5] 17.1% | [6] 17.4%

CCOC(=O)c1c(/N=C/c2ccc3c(c2)OCO3)sc2c1CCCC2
inactive: [1] 7.7% | [2] -23.3% | [3] 17.8% | [4] 11.8% | [5] 11.3% | [6] 3.2%

C=CCC1=C(C)C[C@@H]2CCC(=O)C=C12
inactive: [1] 9.05% | [2] -24.9% | [3] -8.5% | [4] 11.2% | [5] -13% | [6] 5.5%

Cn1c(C(=O)NN)cc2cc(OCc3ccccc3)ccc21
inactive: [1] 30.1% | [2] 5.75% | [3] 7.2% | [4] 4.55% | [5] 13.2% | [6] 2.4%

COC(=O)CCC(=O)c1cc(OC)c2cc3ccccc3cc2c1OC
inactive: [1] 9.2% | [2] -10.4% | [3] -2.55% | [4] 5.75% | [5] -17.4% | [6] -15.6%

Cc1ccccc1/C=N/Nc1ccc([N+](=O)[O-])cc1[N+](=O)[O-]
inactive: [1] -2.45% | [2] 13.4% | [3] -1.75% | [4] -35.1% | [5] -25.1% | [6] -11.8%

CN(CCCCl)Cc1ccccc1
inactive: [1] 1.85% | [2] -26.8% | [3] -24.7% | [4] 1.35% | [5] -14.3% | [6] -7.55%

CCCCCNC(=O)c1csc(-c2csc(CCNC(C)=O)n2)n1
inactive: [1] -18.9% | [2] 4.85% | [3] 4.7% | [4] -26.1% | [5] 16.1% | [6] 3.8%

O=C1C=CC(CCCCCn2ccc(=O)[nH]c2=O)C(=O)N1 (stereo unspecified)
inactive: [1] -8.25% | [2] 3.15% | [3] 14.7% | [4] 13.8% | [5] -6.6% | [6] -0.25%

CC1(C)CC(C)(O)N(CCc2ccccc2)C(=S)N1 (stereo unspecified)
inactive: [1] -6.55% | [2] 2.7% | [3] 8.8% | [4] -17.1% | [5] 5.15% | [6] 2.45%

Cc1cccc2c(C(=O)O)c3cccc(C)c3nc12
inactive: [1] 2.9% | [2] -0.15% | [3] 8.35% | [4] 18.6% | [5] 5.3% | [6] -3.95%

C#Cc1c(C)c(/C=C/C(C)=C/C=C/C(C)=C/C(=O)OC)n(C)c1C
inactive: [1] 12.2% | [2] 4.7% | [3] 20.3% | [4] 10.8% | [5] 23.6% | [6] 23.4%

CCOC(=O)C(=O)SCC(NC(=O)OCc1ccccc1)C(=O)O (stereo unspecified)
inactive: [1] -12.9% | [2] -4.95% | [3] 11.7% | [4] -1.95% | [5] 7.75% | [6] -12.2%

NNc1nnnc2ccccc12
inactive: [1] 14.2% | [2] 1.1% | [3] -0.8% | [4] -38.2% | [5] -31.1% | [6] 22.2%

O=[N+]([O-])c1ccc(OC2CC3C4C=CC3C2C4)c([N+](=O)[O-])c1 (stereo unspecified)
inactive: [1] -27.9% | [2] -17.1% | [3] -5.45% | [4] 20.8% | [5] -9.6% | [6] -24.6%

CC1c2ccccc2Cn2cc3c(c21)C(=O)c1cccc(OP(=O)(O)OCc2ccccc2)c1C3=O (stereo unspecified)
inactive: [1] 2.2% | [2] 12.6% | [3] 13.1% | [4] 3.45% | [5] 5.1% | [6] 11.9%

COC(=O)C(CS)NC(=O)CNC(=O)CNC(=O)C(CCCCNC(=O)OCc1ccccc1)NC(=O)CNC(=O)C(CSC(c1ccccc1)(c1ccccc1)c1ccccc1)NC(=O)OCc1ccccc1 (stereo unspecified)
inactive: [1] -16.2% | [2] 2.75% | [3] -10.7% | [4] -17.2% | [5] -25.2% | [6] 0.2%

CC(C)N(CCC#N)C(=S)Nc1cccc(C(F)(F)F)c1
inactive: [1] 21.6% | [2] 13.2% | [3] 25.1% | [4] 0.25% | [5] 12.2% | [6] -2.85%

CN(C)CC1CCCC(CN(C)C)C1OC(=O)c1ccccc1 (stereo unspecified)
inactive: [1] 23% | [2] -5.15% | [3] 9.25% | [4] -37.5% | [5] 14.4% | [6] 50.9%

Cc1ccc(O)c(C2C=CCC2)c1 (stereo unspecified)
inactive: [1] 8.6% | [2] -7.25% | [3] 22.8% | [4] 7.5% | [5] -1.35% | [6] 4.2%

C=C(C)CN(CC(=C)C)C(C)=O
inactive: [1] 5.7% | [2] -17.7% | [3] -15.4% | [4] -6.15% | [5] -16.3% | [6] -5.85%
